Experimental findings from PubChem BioAssay (EPA / NIEHS) are described below.

The target in assay [1] is Bile acid receptor (Homo sapiens) (UniProt Q96RI1). As to the kind of experiment: ATG_IR1_CIS: Attagene CIS-FACTORIAL HepG2 Assay for human Nuclear Receptor Subfamily 1 Group H Member 4 (NR1H4), IR1 submotif (AID 2282946). Conditions: IR1 reporter transcription, actives raise or lower the signal. In outline: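 HepG2 cells transiently transfected with multiplexed cis-element reporter units read endogenous transcription factor activity. After 24 h compound exposure, reporter mRNA was quantified by RT-PCR, fluorescent labelling, HpaI digestion and capillary electrophoresis; bidirectional fitting versus DMSO baseline.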
Chain of Bile acid receptor (Homo sapiens) (Q96RI1 whole entry, looked up): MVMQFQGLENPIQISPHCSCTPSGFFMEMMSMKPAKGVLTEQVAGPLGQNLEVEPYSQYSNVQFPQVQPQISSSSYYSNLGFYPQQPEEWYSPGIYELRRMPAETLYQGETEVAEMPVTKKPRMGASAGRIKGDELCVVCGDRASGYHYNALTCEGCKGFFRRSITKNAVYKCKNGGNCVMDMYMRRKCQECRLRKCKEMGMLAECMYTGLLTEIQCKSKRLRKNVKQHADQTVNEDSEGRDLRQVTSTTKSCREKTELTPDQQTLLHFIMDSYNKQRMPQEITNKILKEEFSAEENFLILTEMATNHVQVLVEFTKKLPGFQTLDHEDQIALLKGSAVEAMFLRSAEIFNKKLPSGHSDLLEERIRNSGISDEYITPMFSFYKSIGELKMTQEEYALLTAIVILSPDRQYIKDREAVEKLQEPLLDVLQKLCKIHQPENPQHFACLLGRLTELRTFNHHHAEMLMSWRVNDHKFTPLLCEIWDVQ

Assay [2] can be described thus: ATG_GRE_CIS: Attagene CIS-FACTORIAL HepG2 Assay for human Glucocorticoid Response Elements (GRE) (AID 2282947). Conditions: HepG2 GRE cis-reporter, Attagene multiplex mRNA; actives raise or lower the signal. The method, boiled down: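 Reporter transcripts read by RT-PCR with capillary electrophoresis fluorescence after a 24 h chemical exposure of HepG2 cells transiently transfected with multiple cis-element reporter units. Gain or loss fitted against DMSO.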

A short description of assay [3]: ATG_ISRE_CIS: Attagene CIS-FACTORIAL HepG2 Assay for human Interferon Regulatory Factor 1 (IRF1) binding to an Interferon-Stimulated Response Element (ISRE) (AID 2282948). The note with it: HepG2 ISRE cis-reporter (Attagene), mRNA transcription readout; actives raise or lower the signal. In outline: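 Multiplexed mRNA reporter readout in human liver HepG2 cells: cis-element-driven reporters transfected, compound added for 24 h, transcripts amplified, fluorescently labelled and sized by capillary electrophoresis; curve fitting bidirectional against DMSO.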

Assay [4] can be described thus: ATG_M_32_CIS: Attagene CIS-FACTORIAL HepG2 Assay for M32 Transcription Factor (Internal Marker) (AID 2282949).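 Note: background control marker of the multiplexed CIS panel rather than a real target.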 Conditions: HepG2 Attagene cis-factorial M32 reporter, mRNA; actives raise or lower the signal. The method, boiled down: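 HepG2 human liver cells transiently transfected with cis-promoter-driven multiple reporter transcription units, dosed 24 h. Reporter mRNA quantified by RT-PCR, FAM-labelled primer extension, HpaI digest and capillary electrophoresis; bidirectional fit versus DMSO baseline.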

Assay [5] can be described thus: ATG_M_06_CIS: Attagene CIS-FACTORIAL HepG2 Assay for M06 Transcription Factor (Internal Marker) (AID 2282950). The note with it: HepG2 Attagene CIS-FACTORIAL M06 internal marker reporter; actives raise or lower the signal. In outline:
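One of many multiplexed endpoints: HepG2 reporter mRNA after 24 h dosing, detected by RT-PCR and capillary electrophoresis fluorescence; gain or loss of signal analysed against DMSO.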

Assay [6] deals with Hypoxia-inducible factor 1-alpha (Homo sapiens) (UniProt Q16665). The assay can be described thus: ATG_HIF1a_CIS: Attagene CIS-FACTORIAL HepG2 Assay for human Hypoxia Inducible Factor 1 (HIF1A) (AID 2282951). Conditions: HepG2 Attagene cis-factorial HIF1a reporter transcription; actives raise or lower the signal. In outline: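 Cis-element reporter constructs were transiently transfected into HepG2 cells, which were treated for 24 h; reporter RNA was reverse-transcribed, amplified, labelled and resolved by capillary electrophoresis.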
Chain of Hypoxia-inducible factor 1-alpha (Homo sapiens) (Q16665 whole entry, looked up): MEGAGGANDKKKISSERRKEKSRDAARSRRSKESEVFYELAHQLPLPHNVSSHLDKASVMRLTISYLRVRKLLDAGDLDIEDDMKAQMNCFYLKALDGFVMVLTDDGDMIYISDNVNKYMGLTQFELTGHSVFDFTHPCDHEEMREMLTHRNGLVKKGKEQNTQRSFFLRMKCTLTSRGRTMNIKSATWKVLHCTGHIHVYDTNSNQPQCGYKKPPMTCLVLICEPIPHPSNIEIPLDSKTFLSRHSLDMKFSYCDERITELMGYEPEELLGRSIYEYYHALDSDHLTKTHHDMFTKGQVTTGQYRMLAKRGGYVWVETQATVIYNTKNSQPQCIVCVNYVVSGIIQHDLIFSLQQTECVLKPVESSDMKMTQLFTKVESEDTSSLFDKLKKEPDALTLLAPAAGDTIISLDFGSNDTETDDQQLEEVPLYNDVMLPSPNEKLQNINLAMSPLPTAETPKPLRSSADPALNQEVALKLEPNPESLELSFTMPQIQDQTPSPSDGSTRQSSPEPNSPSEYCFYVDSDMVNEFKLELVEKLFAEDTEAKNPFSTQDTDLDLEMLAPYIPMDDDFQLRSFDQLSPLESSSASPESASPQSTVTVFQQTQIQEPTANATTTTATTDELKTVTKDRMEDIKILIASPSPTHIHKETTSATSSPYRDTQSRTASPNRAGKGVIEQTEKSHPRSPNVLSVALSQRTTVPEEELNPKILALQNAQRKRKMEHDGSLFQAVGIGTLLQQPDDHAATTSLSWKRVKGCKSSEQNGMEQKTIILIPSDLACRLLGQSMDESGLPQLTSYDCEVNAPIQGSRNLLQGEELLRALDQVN

For assay [7], the target named is Heat shock factor protein 1 (Homo sapiens) (UniProt Q00613). As to the kind of experiment: ATG_HSE_CIS: Attagene CIS-FACTORIAL HepG2 Assay for human Heat Shock Transcription Factor 1 (HSE) (AID 2282953). The note with it: HepG2 HSE cis-reporter, Attagene RNA transcription; actives raise or lower the signal. In outline:
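Using HepG2 with transfected cis-driven reporter constructs, compound effects on endogenous factor activity are scored as reporter mRNA change at 24 h. Detection: RT-PCR, HpaI digestion, capillary electrophoresis; bidirectional fitting to DMSO.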

Assay [8] is described as follows: ATG_MRE_CIS: Attagene CIS-FACTORIAL HepG2 Assay for human Metal Responsive Element (MRE) (AID 2282954). The note with it: HepG2 MRE cis-reporter transcription, Attagene multiplex; actives raise or lower the signal. In outline:
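Endogenous MRE-dependent transcription read as reporter mRNA in transiently transfected human HepG2 cells at 24 h. RNA reverse-transcribed, PCR-amplified, labelled and resolved by capillary electrophoresis; gain or loss relative to DMSO.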

Assay [9] can be described thus: ATG_PBREM_CIS: Attagene CIS-FACTORIAL HepG2 Assay for human Phenobarbital-responsive Enhancer Module (PBREM) (AID 2282955). The note with it: HepG2 PBREM cis-reporter, Attagene multiplexed transcription; actives raise or lower the signal. In outline: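 Multiplexed cis-reporter readout in human hepatoma HepG2 cells; PBREM-regulated transcript quantified after 24 h exposure by fluorescent RT-PCR fragment analysis. Signal changes up or down fitted relative to DMSO.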

A short description of assay [10]: ATG_PXRE_CIS: Attagene CIS-FACTORIAL HepG2 Assay for human Pregnane X Receptor Element (PXRE) (AID 2282957). Conditions: HepG2 Attagene CIS-FACTORIAL PXRE reporter, mRNA; actives raise or lower the signal. The method, boiled down: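 Reporter transcripts under endogenous PXR-responsive cis-regulation quantified from total RNA of transfected HepG2 cells 24 h post-dosing, via RT-PCR with fluorescent primer extension and capillary electrophoresis. Gain or loss of signal fitted against DMSO baseline.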

Assay [11] in a line: ATG_RORE_CIS: Attagene CIS-FACTORIAL HepG2 Assay for human RAR-related Orphan Receptor Element (RORE) (AID 2282959). Conditions: HepG2 Attagene cis-factorial RORE reporter, mRNA; actives raise or lower the signal. The method, boiled down: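 Transfect HepG2 with MRTUs; treat 24 h; extract RNA; RT with oligo(dT); PCR with reporter-specific primers; 6-FAM primer extension; HpaI digest 2 h at 37 C; capillary electrophoresis. Fit vs DMSO, bidirectional.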

The nature of assay [12]: ATG_Sox_CIS: Attagene CIS-FACTORIAL HepG2 Assay for human SRY-box transcription factor (SOX) (AID 2282960). Conditions: HepG2 Attagene cis-factorial SOX reporter, mRNA; actives raise or lower the signal. In outline:
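Fluorescence-labelled cDNA fragments from reporter transcripts, sized by CE, give the signal. Cells: HepG2, transiently transfected with cis-regulated reporter units. Exposure 24 h; DMSO negative control; bidirectional curve fitting.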

The target in assay [13] is Transcription factor Sp1 (Homo sapiens) (UniProt P08047). As to the kind of experiment: ATG_Sp1_CIS: Attagene CIS-FACTORIAL HepG2 Assay for human Specificity Protein 1 (Sp1) (AID 2282961). Conditions: HepG2 Sp1 cis-reporter transcription, actives raise or lower the signal. The method, boiled down: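 Chemicals are dosed onto HepG2 cells transfected with multiple cis-promoter reporter constructs, and after 24 h reporter RNA is reverse-transcribed, PCR-amplified and resolved by capillary electrophoresis for fluorescence quantitation; activity is scored up or down against DMSO.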
Chain of Transcription factor Sp1 (Homo sapiens) (P08047 whole entry, looked up): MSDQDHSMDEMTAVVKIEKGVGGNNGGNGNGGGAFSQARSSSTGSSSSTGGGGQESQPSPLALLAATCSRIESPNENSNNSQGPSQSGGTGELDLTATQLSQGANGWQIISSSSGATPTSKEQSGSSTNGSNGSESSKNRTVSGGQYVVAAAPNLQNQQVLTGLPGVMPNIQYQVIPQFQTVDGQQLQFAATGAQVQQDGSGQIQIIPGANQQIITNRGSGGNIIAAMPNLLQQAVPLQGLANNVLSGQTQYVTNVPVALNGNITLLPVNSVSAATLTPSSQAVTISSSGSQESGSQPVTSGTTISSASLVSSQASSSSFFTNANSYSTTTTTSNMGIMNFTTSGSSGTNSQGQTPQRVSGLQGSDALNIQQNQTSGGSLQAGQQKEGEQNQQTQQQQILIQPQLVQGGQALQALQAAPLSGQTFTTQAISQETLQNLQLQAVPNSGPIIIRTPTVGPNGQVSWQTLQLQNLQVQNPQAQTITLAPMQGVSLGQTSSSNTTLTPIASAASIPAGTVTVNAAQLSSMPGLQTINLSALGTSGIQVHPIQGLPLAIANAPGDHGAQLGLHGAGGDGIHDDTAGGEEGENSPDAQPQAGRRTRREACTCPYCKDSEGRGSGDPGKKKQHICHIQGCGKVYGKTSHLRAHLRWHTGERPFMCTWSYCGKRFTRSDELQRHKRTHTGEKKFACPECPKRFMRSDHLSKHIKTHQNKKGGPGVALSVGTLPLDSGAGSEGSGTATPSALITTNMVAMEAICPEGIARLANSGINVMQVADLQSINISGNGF

A short description of assay [14]: ATG_SREBP_CIS: Attagene CIS-FACTORIAL HepG2 Assay for human Sterol Regulatory Element Binding (SREBP) (AID 2282962). The note with it: HepG2 Attagene cis-factorial SREBP reporter, mRNA; actives raise or lower the signal. In outline:
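Endogenous factor activity is measured in HepG2 through multiplexed reporter units under cis-element control. Following a 24 h incubation, reporter transcripts are reverse-transcribed, PCR-amplified and sized by capillary electrophoresis; activity is fitted in both directions relative to DMSO.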

The target in assay [15] is Signal transducer and activator of transcription 3 (Homo sapiens) (UniProt P40763). The assay can be described thus: ATG_STAT3_CIS: Attagene CIS-FACTORIAL HepG2 Assay for human Signal Transducer and Activator of Transcription 3 (STAT3) (AID 2282963). Conditions: HepG2, Attagene cis-factorial STAT3 reporter transcription; actives raise or lower the signal. The method, boiled down:
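Readout is reporter transcript quantified by RT-PCR and capillary electrophoresis, with 6-FAM primer extension and HpaI digestion. Total RNA is taken 24 h after dosing transiently transfected HepG2 carrying cis-regulated reporter units. Bidirectional fit against DMSO.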

The nature of assay [16]: ATG_TA_CIS: Attagene CIS-FACTORIAL HepG2 Assay for human TA Basal Promoter (AID 2282964). The note with it: HepG2 Attagene CIS-factorial TA basal promoter reporter; actives raise or lower the signal. The method, boiled down: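 Transient MRTU transfection of HepG2 preceded 24 h compound exposure. Reporter mRNA levels were then read by RT-PCR with capillary electrophoresis, and this background-control endpoint was fitted bidirectionally to DMSO.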

The nature of assay [17]: ATG_TCF_b_cat_CIS: Attagene CIS-FACTORIAL HepG2 Assay for human T-Cell-Factor with beta-catenin (TCF/b-cat) (AID 2282965). Conditions: HepG2 TCF/beta-catenin cis-reporter transcription, actives raise or lower the signal. The method, boiled down:
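Endogenous transcription factor activity is captured through cis-promoter reporter constructs transiently introduced into human HepG2 liver cells. Induced reporter mRNA is measured after 24 h and fitted bidirectionally relative to DMSO.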

In assay [18] the target is Hepatocyte nuclear factor 6 (Homo sapiens) (UniProt Q9UBC0). As to the kind of experiment: ATG_HNF6_CIS: Attagene CIS-FACTORIAL HepG2 Assay for human Hepatocyte Nuclear Factor 6 (HNF6) (AID 2282952). The note with it: HepG2 Attagene cis-factorial HNF6 reporter transcription; actives raise or lower the signal. The method, boiled down:
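Endogenous factor activity read in transiently transfected HepG2 via promoter-regulated reporter transcripts. RNA harvested 24 h post-dosing, reverse-transcribed, PCR-amplified, FAM-labelled, HpaI-digested and resolved by capillary electrophoresis; fitted in both directions against DMSO.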

In assay [19] the target is Paired box protein Pax-6 (Homo sapiens) (UniProt P26367). The assay can be described thus: ATG_Pax6_CIS: Attagene CIS-FACTORIAL HepG2 Assay for human Paired Box 6 (PAX6) (AID 2282956). Conditions: HepG2 CIS-FACTORIAL PAX6 reporter transcription, RNA readout; actives raise or lower the signal. The method, boiled down: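 Fluorescent RT-PCR products separated by capillary electrophoresis report PAX6-linked promoter mRNA in HepG2 cells 24 h post-dose. Curves fitted bidirectionally, DMSO as negative control.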
Chain of Paired box protein Pax-6 (Homo sapiens) (P26367 whole entry, looked up): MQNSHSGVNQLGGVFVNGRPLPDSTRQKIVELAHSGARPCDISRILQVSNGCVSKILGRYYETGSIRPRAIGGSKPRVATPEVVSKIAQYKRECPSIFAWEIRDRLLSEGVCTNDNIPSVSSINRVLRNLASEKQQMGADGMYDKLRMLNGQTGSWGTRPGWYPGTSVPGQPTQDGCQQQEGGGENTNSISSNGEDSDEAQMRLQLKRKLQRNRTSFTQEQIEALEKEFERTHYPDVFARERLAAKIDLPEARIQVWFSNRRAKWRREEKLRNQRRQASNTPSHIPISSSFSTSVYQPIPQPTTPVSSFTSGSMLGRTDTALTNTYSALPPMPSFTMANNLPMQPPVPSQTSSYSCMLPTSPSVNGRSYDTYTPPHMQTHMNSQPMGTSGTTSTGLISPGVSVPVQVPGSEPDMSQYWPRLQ

The nature of assay [20]: ATG_PPRE_CIS: Attagene CIS-FACTORIAL HepG2 Assay for human Peroxisome Proliferator-activated Response Element (PPRE) (AID 2282958). The note with it: HepG2 PPRE cis-element reporter, Attagene transcription factor profiling; actives raise or lower the signal. The method, boiled down:
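DMSO served as negative control and baseline for bidirectional curve fitting. Signal came from PPRE-regulated reporter mRNA in HepG2 cells, measured 24 h post-dosing by RT-PCR, 6-FAM primer extension and capillary electrophoresis.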

Active and inactive are the calls of the source. Rule for the calls: active = hit-call score of the fitted dose curve at least 0.9, where 1 is the maximum; inactive = score below 0.9.

Chain of Signal transducer and activator of transcription 3 (Homo sapiens) (P40763 whole entry, looked up): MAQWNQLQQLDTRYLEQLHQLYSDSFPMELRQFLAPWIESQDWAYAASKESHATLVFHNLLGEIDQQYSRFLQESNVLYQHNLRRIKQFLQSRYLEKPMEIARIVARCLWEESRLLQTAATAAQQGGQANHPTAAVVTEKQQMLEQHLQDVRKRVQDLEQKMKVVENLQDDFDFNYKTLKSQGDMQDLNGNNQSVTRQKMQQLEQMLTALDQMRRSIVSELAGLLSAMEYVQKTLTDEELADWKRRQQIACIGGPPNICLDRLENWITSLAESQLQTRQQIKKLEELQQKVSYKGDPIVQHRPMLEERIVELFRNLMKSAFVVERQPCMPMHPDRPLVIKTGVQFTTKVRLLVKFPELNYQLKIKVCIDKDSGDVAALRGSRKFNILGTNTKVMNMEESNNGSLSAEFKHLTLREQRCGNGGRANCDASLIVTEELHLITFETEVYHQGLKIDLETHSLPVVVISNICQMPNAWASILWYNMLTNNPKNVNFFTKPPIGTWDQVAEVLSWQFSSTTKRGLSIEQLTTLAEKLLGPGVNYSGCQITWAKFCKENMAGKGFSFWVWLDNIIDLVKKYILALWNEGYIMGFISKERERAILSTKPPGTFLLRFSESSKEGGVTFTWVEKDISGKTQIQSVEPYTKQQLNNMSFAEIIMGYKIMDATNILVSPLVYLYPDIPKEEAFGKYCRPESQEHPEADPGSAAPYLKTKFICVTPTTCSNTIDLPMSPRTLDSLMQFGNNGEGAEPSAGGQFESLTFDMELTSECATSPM
Chain of Heat shock factor protein 1 (Homo sapiens) (Q00613 whole entry, looked up): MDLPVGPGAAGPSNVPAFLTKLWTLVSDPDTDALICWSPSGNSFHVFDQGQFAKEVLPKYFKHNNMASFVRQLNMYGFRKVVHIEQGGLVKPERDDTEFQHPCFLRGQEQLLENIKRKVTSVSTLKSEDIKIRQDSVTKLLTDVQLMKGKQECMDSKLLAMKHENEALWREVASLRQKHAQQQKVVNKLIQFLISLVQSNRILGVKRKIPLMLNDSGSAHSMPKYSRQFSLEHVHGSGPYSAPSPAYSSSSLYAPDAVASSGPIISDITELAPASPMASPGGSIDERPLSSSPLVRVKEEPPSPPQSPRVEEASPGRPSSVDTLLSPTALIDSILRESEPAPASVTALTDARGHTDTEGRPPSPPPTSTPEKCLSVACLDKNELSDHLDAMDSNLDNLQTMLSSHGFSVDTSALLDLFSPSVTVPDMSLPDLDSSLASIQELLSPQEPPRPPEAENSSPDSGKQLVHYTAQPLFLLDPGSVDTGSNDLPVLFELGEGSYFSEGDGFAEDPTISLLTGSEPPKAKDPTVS
Chain of Hepatocyte nuclear factor 6 (Homo sapiens) (Q9UBC0 whole entry, looked up): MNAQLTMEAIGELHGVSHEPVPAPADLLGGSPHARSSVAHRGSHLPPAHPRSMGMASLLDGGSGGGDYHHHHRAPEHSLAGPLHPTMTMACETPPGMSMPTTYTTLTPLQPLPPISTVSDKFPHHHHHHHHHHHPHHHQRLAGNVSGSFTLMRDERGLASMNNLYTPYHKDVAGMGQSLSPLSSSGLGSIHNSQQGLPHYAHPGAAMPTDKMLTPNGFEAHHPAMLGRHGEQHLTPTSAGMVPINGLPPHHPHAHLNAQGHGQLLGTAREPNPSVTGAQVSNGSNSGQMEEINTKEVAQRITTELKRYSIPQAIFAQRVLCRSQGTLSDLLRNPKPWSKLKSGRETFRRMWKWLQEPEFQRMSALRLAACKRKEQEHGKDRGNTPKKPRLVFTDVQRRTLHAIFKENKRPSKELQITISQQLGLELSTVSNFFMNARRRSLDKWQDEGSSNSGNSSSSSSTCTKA

Usually AC50 stands for the midpoint of the concentration-response curve, whichever way the signal moves. With `CC1=C(Br)C(=O)C(Br)=C/C1=C(/c1ccccc1S(=O)(=O)O)c1cc(Br)c(O)c(Br)c1C`, the molecule was called inactive in [1], in assay [2], in [3], in assay [4], in assay [5] and in assay [6]. Besides, the outcome in [7], in assay [8], in assay [9], in assay [11], in [12] and in assay [13] was inactive. Also, the result in assay [14], in assay [15], in assay [16] and in assay [17] was inactive. Besides, the AC50 in [10] is 26.2 µM (active).

As for `Nc1ccc2cc(S(=O)(=O)O)cc(O)c2c1N=Nc1ccccc1C(F)(F)F`, the molecule was called inactive in assay [1], in [2], in assay [3], in [4], in assay [6] and in [18]. Besides, the result in assay [7], in assay [8], in [9], in assay [19], in assay [20] and in [12] was inactive. The molecule was classed as inactive in assay [13], in assay [14], in assay [15], in [16] and in [17]. In assay [10], the AC50 was 38.5 µM (active).

Take `CCCCCCCCCCCCCCCC(=O)OC/C=C(C)/C=C/C=C(C)/C=C/C1=C(C)CCCC1(C)C`: the result in [1], in assay [2], in assay [3], in assay [4], in assay [5] and in assay [18] was inactive. In addition, the molecule was classed as inactive in assay [7], in assay [8], in assay [9], in assay [19], in [20] and in assay [11]. In addition, the molecule was classed as inactive in [12], in assay [13], in [14], in assay [15], in [16] and in assay [17]. The AC50 in [10] is 3.09 µM (active).
